“And” between values parts separate entries of the source, which are not always exact repeats. Equal entries are not always repeated. Inconclusive results are not listed. The source made the active and inactive calls. The call rests on the fitted dose curve; in most records, active means well fitted inhibition curve with a large enough effect; inconclusive means small, poorly fitted or top-dose-only effect; inactive means no such curve, though single readings can be large or run the other way.
Target: Cruzipain (Trypanosoma cruzi) (UniProt P25779)
Sequence (P25779 123-467 limits assumed): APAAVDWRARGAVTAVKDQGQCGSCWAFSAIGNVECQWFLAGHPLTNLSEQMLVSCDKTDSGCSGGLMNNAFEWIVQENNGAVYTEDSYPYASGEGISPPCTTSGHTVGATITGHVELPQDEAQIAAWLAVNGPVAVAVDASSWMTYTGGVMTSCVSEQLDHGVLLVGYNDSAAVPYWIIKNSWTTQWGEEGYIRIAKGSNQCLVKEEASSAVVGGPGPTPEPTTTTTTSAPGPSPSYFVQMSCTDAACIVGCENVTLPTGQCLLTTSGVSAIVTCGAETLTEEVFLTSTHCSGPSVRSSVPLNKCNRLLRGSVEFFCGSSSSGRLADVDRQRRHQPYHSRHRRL
Experiment: Confirmation qHTS Assay for Inhibitors of Cruzain; further: nearly all actives have a fitted effect of over 40% in size;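 on activity change, negative = inhibition: plate controls were uninhibited enzyme control for no effect and buffer wells lacking enzyme for full effect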
Settings: purified cruzain, Z-FR-AMC fluorescence, 0.01% Triton
Summary of the method: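 Reaction progress from the 60 s rise in AMC fluorescence (ex 360, em 450 nm) after adding 2 uM Z-FR-AMC. Before this, 1.5 nM cruzain sat 15 min at room temperature with compound in pH 5.5 acetate buffer with 5 mM DTT and 0.01% Triton X-100.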
Potency means the concentration at half of the fitted maximal effect.

**Q.** How did the Potency turn out when O=C(NCCc1nc2ccccc2n1CCOc1ccccc1)C1CCCCC1 was run?
**A.** The Potency was 794 nM (active).

**Q.** Which activity change, negative = inhibition does the source give for Cc1oc(=O)c(NC(=O)c2cccc(Cl)c2)cc1C(=O)c1ccccc1 here?
**A.** The activity change, negative = inhibition was -24.6% (inactive).

**Q.** How did the activity change, negative = inhibition turn out when CNC(=O)c1ccc2nc(-c3ccccc3)c(-c3ccccc3)nc2c1 was run?
**A.** Its activity change, negative = inhibition is -11.4% (inactive).

**Q.** For C(/Oc1ccccc1)=C1\Nn2c(nnc2-c2cc(-c3ccccc3)n[nH]2)S1, which activity change, negative = inhibition is on record?
**A.** Its activity change, negative = inhibition is -9.74% (inactive) and -7.34% (inactive).

**Q.** CC(C)(C)OC(=O)NCc1nnc(-c2cc3ccccc3[nH]2)s1 was tested. Which activity change, negative = inhibition did it give?
**A.** Its activity change, negative = inhibition is -12.9% (inactive).

**Q.** How did the activity change, negative = inhibition turn out when COc1cc(OC)c(-c2nn3c(-c4cc(C)[nH]n4)nnc3s2)cc1OC was run?
**A.** Its activity change, negative = inhibition is -21.4% (inactive).

**Q.** How did the activity change, negative = inhibition turn out when CCn1cnc2c(Nc3cc(F)cc(F)c3)nc(C(=O)COc3c(F)c(F)cc(F)c3F)nc21 was run?
**A.** The activity change, negative = inhibition was -8.99% (inactive).

**Q.** Which activity change, negative = inhibition does the source give for CCc1ccc(NC(=O)Cn2c(SCc3ccc(C)cc3)nc3ccncc32)cc1 here?
**A.** The activity change, negative = inhibition was -7.51% (inactive).

**Q.** Which activity change, negative = inhibition does the source give for O=C(CNC(=O)C(c1ccccc1)c1ccccc1)OCC(=O)c1ccc2ccccc2c1 here?
**A.** Its activity change, negative = inhibition is 28.2% (inactive).

**Q.** With CC(C)(C)c1ccc(C(=O)NCC(=O)OC(C(=O)Nc2cc(C(F)(F)F)ccc2Cl)c2ccccc2)cc1 (centres undefined) as the compound, how does the activity change, negative = inhibition read?
**A.** The activity change, negative = inhibition was -14% (inactive).

**Q.** Which activity change, negative = inhibition does the source give for O=C(NCC1CC1)c1ccc2nc(-c3ccoc3)c(-c3ccoc3)nc2c1 here?
**A.** Its activity change, negative = inhibition is -15.5% (inactive).

**Q.** How did the activity change, negative = inhibition turn out when CC1CN(c2oc(-c3cccs3)nc2C#N)CC(C)O1 (centres undefined) was run?
**A.** Its activity change, negative = inhibition is -79.4% (inactive).

**Q.** How did the activity change, negative = inhibition turn out when CC(C)CC(O)C(=O)Nc1cc(C(F)(F)F)ccc1Cl (centres undefined) was run?
**A.** Its activity change, negative = inhibition is -12% (inactive).

**Q.** With Cn1nc(-c2ccc(F)cc2)nc2c(=O)n(C)c(=O)nc1-2 as the compound, how does the Potency read?
**A.** Its Potency is 631 nM (active).

**Q.** For O=C(N[C@@H](Cc1ccccc1)C(=O)CCl)OCc1ccccc1, which Potency is on record?
**A.** Its Potency is 447 nM (active).

**Q.** With O=C(N/N=C\c1ccccc1O)c1ccccc1O as the compound, how does the activity change, negative = inhibition read?
**A.** Its activity change, negative = inhibition is -9.61% (inactive).

**Q.** How did the activity change, negative = inhibition turn out when Cc1ccccc1OCC(=O)NCC(=O)OCC(=O)c1ccc2c(c1)CCCC2 was run?
**A.** Its activity change, negative = inhibition is -3.79% (inactive).

**Q.** How did the Potency turn out when Cc1cccc(Nc2nc(C#N)nc(NC3CCCC3)n2)c1 was run?
**A.** The Potency was 126 nM (active).

**Q.** Which Potency does the source give for COc1ccc(-c2nc3c(=O)n(C)c(=O)nc-3n(C)n2)cc1 here?
**A.** Its Potency is 1260 nM (active).

**Q.** For O=C(O)Cc1nnc(-c2cc3ccccc3[nH]2)s1, which activity change, negative = inhibition is on record?
**A.** The activity change, negative = inhibition was 10.6% (inactive).

**Q.** How did the activity change, negative = inhibition turn out when COc1ccc2cc3cc(C(=O)NCCCN4CCOCC4)oc3nc2c1 was run?
**A.** Its activity change, negative = inhibition is -114% (inactive).

**Q.** How did the Potency turn out when CC(C)C[C@H](NC(=O)[C@@H]1O[C@H]1C(=O)O)C(=O)NCCCCN=C(N)N was run?
**A.** Its Potency is 112 nM (active).

**Q.** NC(=O)C(OC(=O)CNC(=O)C1CCCCC1)c1ccccc1 (centres undefined) was tested. Which Potency did it give?
**A.** Its Potency is 2510 nM (active).

**Q.** With COc1ccc(C(F)(F)F)cc1NC(=O)C(OC(=O)CNC(=O)c1ccccc1)c1ccccc1 (centres undefined) as the compound, how does the Potency read?
**A.** Its Potency is 14100 nM (active).

**Q.** Cc1ccc(SCCC(=O)OCC(=O)Nc2ncc(Cl)cc2Cl)cc1 was tested. Which activity change, negative = inhibition did it give?
**A.** The activity change, negative = inhibition was -19.6% (inactive).

**Q.** For CC(C)(C)OC(=O)NCc1nnc(-c2cc3ccccc3[nH]2)o1, which activity change, negative = inhibition is on record?
**A.** The activity change, negative = inhibition was 0.21% (inactive).

**Q.** For N#CN1CCC(NC(=O)c2ccc(C(F)(F)F)cc2)CC1, which activity change, negative = inhibition is on record?
**A.** The activity change, negative = inhibition was -6.84% (inactive).

**Q.** How did the activity change, negative = inhibition turn out when Cc1ccccc1OCC(=O)NCC(=O)OCc1ccc2ccccc2c1 was run?
**A.** Its activity change, negative = inhibition is -17.8% (inactive).

**Q.** With C[C@H](CCC(=O)O)[C@H]1CC[C@@H]2[C@@H]3[C@@H](O)C[C@H]4C[C@@H](O)CC[C@@]4(C)[C@H]3CC[C@@]21C as the compound, how does the activity change, negative = inhibition read?
**A.** Its activity change, negative = inhibition is 2.73% (inactive).

**Q.** How did the activity change, negative = inhibition turn out when Cc1oc(=O)c(NC(=O)c2ccc(Cl)cc2)cc1C(=O)c1ccccc1 was run?
**A.** Its activity change, negative = inhibition is -10.8% (inactive).

**Q.** For O=c1oc2ccccc2cc1-c1csc(Cc2nc(-c3ccc(Br)cc3)cs2)n1, which activity change, negative = inhibition is on record?
**A.** The activity change, negative = inhibition was 1.72% (inactive).

**Q.** Which activity change, negative = inhibition does the source give for CCOc1cccc(-c2nn3c(-c4cc(C)[nH]n4)nnc3s2)c1 here?
**A.** Its activity change, negative = inhibition is -3.99% (inactive).

**Q.** With CC(C)(C)OC(=O)Cc1nnc(-c2nc3ccccc3[nH]2)s1 as the compound, how does the activity change, negative = inhibition read?
**A.** The activity change, negative = inhibition was -9.29% (inactive).

**Q.** Which activity change, negative = inhibition does the source give for CC(=O)NCCCc1ccc(C(=O)COC(=O)CNC(=O)c2ccc3ccccc3c2)cc1 here?
**A.** Its activity change, negative = inhibition is -5.36% (inactive).

**Q.** How did the activity change, negative = inhibition turn out when N#Cc1c(NC(=O)CSc2ncnc3c2cnn3-c2ccccc2Cl)sc2c1CCCC2 was run?
**A.** The activity change, negative = inhibition was -1.46% (inactive).

**Q.** CN1N/C(=C\c2ccccc2)N=C2C(=O)N(C)C(=O)N=C21 was tested. Which Potency did it give?
**A.** The Potency was 1120 nM (active).

**Q.** With O=C(NCCc1nc2ccccc2n1CCOc1ccc2ccccc2c1)C1CCCCC1 as the compound, how does the Potency read?
**A.** The Potency was 3550 nM (active).

**Q.** Which Potency does the source give for CC(C)N(CCC(=O)c1ccc2ccccc2c1)Cc1ccccc1 here?
**A.** The Potency was 31600 nM (active).

**Q.** Which activity change, negative = inhibition does the source give for CC(C)(C)OC(=O)NCC(=O)NNC(=O)c1nc2ccccc2[nH]1 here?
**A.** Its activity change, negative = inhibition is 2.49% (inactive).
